# Many of the other results were omitted from the sample, so the strongest signals are more common in it than they were.
# Experiments:
# Test in all cases: glycan array binding signal (z-score within array); higher = stronger binding
# Details in all cases: glycan notation: IUPAC condensed, linker removed
# Fuc(a1-2)Gal = biological target: Fuc(a1-2)Gal
# In short: (§1)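 The Consortium for Functional Glycomics database supplied 3228 glycan arrays, of which those lacking an available protein sequence were dropped. The binding signal, a within-array Z-score, was averaged across arrays of the same protein sequence and across linkers. Negative scores can be read as non-binding.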
# [1] = biological target: Fuc(a1-2)Gal(b1-3)GalNAc(b1-3)Gal
# In short: as §1
# [2] = biological target: Fuc(a1-2)Gal(b1-4)[Fuc(a1-3)]GlcNAc
# In short: as §1
# [3] = biological target: Fuc(a1-2)Gal(b1-4)[Fuc(a1-3)]GlcNAc(b1-2)Man(a1-3)[Fuc(a1-2)Gal(b1-4)[Fuc(a1-3)]GlcNAc(b1-2)Man(a1-6)]Man(b1-4)GlcNAc(b1-4)[Fuc(a1-6)]GlcNAc
# In short: as §1
# Fuc(a1-2)[Gal(a1-3)]Gal = biological target: Fuc(a1-2)[Gal(a1-3)]Gal
# In short: as §1
# [4] = biological target: Fuc(a1-2)[Gal(a1-3)]Gal(b1-3)GlcNAc(b1-6)GalNAc
# In short: as §1
# [5] = biological target: Fuc(a1-2)[Gal(a1-3)]Gal(b1-4)GlcNAc(b1-2)Man
# In short: as §1
# [6] = biological target: Fuc(a1-2)[GalNAc(a1-3)]Gal
# In short: as §1
# [7] = biological target: Fuc(a1-2)[GalNAc(a1-3)]Gal(b1-4)Glc
# In short: as §1
# [8] = biological target: Fuc(a1-2)[GalNAc(a1-3)]Gal(b1-4)GlcNAc
# In short: as §1
# [9] = biological target: Fuc(a1-2)[GalNAc(a1-3)]Gal(b1-4)GlcNAc(b1-2)Man(a1-3)[Fuc(a1-2)[GalNAc(a1-3)]Gal(b1-4)GlcNAc(b1-2)Man(a1-6)]Man(b1-4)GlcNAc(b1-4)[Fuc(a1-6)]GlcNAc
# In short: as §1
# [10] = biological target: Fuc(a1-2)[GalNAc(a1-3)]Gal(b1-4)GlcNAc(b1-3)GalNAc
# In short: as §1
# [11] = biological target: Fuc(a1-3)[Gal(b1-4)]Glc6S
# In short: as §1
# [12] = biological target: Fuc(a1-3)[GalNAc(b1-4)]GlcNAc
# In short: as §1
# Fuc(a1-4)GlcNAc = biological target: Fuc(a1-4)GlcNAc
# In short: as §1
# [13] = biological target: Gal(a1-3)Gal(b1-3)GlcNAc(b1-3)GalNAc
# In short: as §1
# [14] = biological target: Gal(a1-3)Gal(b1-4)GlcNAc(b1-6)GalNAc
# In short: as §1
# [15] = biological target: Gal(a1-4)Gal(b1-4)GlcNAc(b1-2)Man(a1-3)[Gal(a1-4)Gal(b1-4)GlcNAc(b1-2)Man(a1-6)]Man(b1-4)GlcNAc(b1-4)GlcNAc
# In short: as §1
# Gal(b1-3)Gal(b1-4)GlcNAc = biological target: Gal(b1-3)Gal(b1-4)GlcNAc
# In short: as §1
# [16] = biological target: Gal(b1-3)GlcNAc(b1-2)Man(a1-3)[Gal(b1-3)GlcNAc(b1-2)Man(a1-6)]Man(b1-4)GlcNAc(b1-4)GlcNAc
# In short: as §1
# [17] = biological target: Gal(b1-3)GlcNAc(b1-3)Gal(b1-4)GlcNAc(b1-2)Man(a1-3)[Gal(b1-3)GlcNAc(b1-3)Gal(b1-4)GlcNAc(b1-2)Man(a1-6)]Man(b1-4)GlcNAc(b1-4)GlcNAc
# In short: as §1
# [18] = biological target: Gal(b1-3)[Fuc(a1-4)]GlcNAc(b1-2)Man
# In short: as §1
# [19] = biological target: Gal(b1-3)[Fuc(a1-4)]GlcNAc(b1-3)Gal(b1-3)[Fuc(a1-4)]GlcNAc
# In short: as §1
# [20] = biological target: Gal(b1-3)[Neu5Ac(b2-6)]GalNAc
# In short: as §1
# Gal(b1-4)Glc = biological target: Gal(b1-4)Glc
# In short: as §1
# Gal(b1-4)GlcNAc(b1-2)Man = biological target: Gal(b1-4)GlcNAc(b1-2)Man
# In short: as §1
# [21] = biological target: Gal(b1-4)GlcNAc(b1-2)Man(a1-6)Man(b1-4)GlcNAc(b1-4)GlcNAc
# In short: as §1
# [22] = biological target: Gal(b1-4)GlcNAc(b1-3)Gal(b1-4)GlcNAc(b1-3)Gal(b1-4)GlcNAc(b1-2)Man(a1-3)[Gal(b1-4)GlcNAc(b1-3)Gal(b1-4)GlcNAc(b1-3)Gal(b1-4)GlcNAc(b1-2)Man(a1-6)]Man(b1-4)GlcNAc(b1-4)[Fuc(a1-6)]GlcNAc
# In short: as §1
# [23] = biological target: Gal(b1-4)GlcNAc(b1-3)Gal(b1-4)GlcNAc(b1-3)Gal(b1-4)GlcNAc(b1-2)[Gal(b1-4)GlcNAc(b1-3)Gal(b1-4)GlcNAc(b1-3)Gal(b1-4)GlcNAc(b1-6)]Man(a1-6)[Gal(b1-4)GlcNAc(b1-3)Gal(b1-4)GlcNAc(b1-3)Gal(b1-4)GlcNAc(b1-2)Man(a1-3)]Man(b1-4)GlcNAc(b1-4)[Fuc(a1-6)]GlcNAc
# In short: as §1
binder,measurement,setting,value
"LBL-152 (Laetiporus bicolor), B0D650 (protein) MSNEYNPPLGIAFRLCGLASDRVLFSRVSPSPEVFHHPKSEVYPDQWFVAIPGSGQNAGCYAIKSKNTGKVLFSRMSPDPRVGHIDGDGKYPDNWFKFEAGSGKYAGYFRLRAVASDTVLVSRTSTGTDTQVINYPATSAKYDDQYFTILFDHHHHHH",glycan array binding signal (z-score),Fuc(a1-2)Gal,-0.151
same,glycan array binding signal (z-score),[1],-0.162
same,glycan array binding signal (z-score),[2],-0.157
same,glycan array binding signal (z-score),[3],-0.147
same,glycan array binding signal (z-score),Fuc(a1-2)[Gal(a1-3)]Gal,-0.145
same,glycan array binding signal (z-score),[4],-0.156
same,glycan array binding signal (z-score),[5],-0.153
same,glycan array binding signal (z-score),[6],-0.151
same,glycan array binding signal (z-score),[7],-0.157
same,glycan array binding signal (z-score),[8],-0.156
same,glycan array binding signal (z-score),[9],-0.156
same,glycan array binding signal (z-score),[10],-0.155
same,glycan array binding signal (z-score),[11],-0.156
same,glycan array binding signal (z-score),[12],-0.141
same,glycan array binding signal (z-score),Fuc(a1-4)GlcNAc,-0.151
same,glycan array binding signal (z-score),[13],-0.158
same,glycan array binding signal (z-score),[14],-0.162
same,glycan array binding signal (z-score),[15],-0.132
same,glycan array binding signal (z-score),Gal(b1-3)Gal(b1-4)GlcNAc,-0.158
same,glycan array binding signal (z-score),[16],-0.154
same,glycan array binding signal (z-score),[17],-0.136
same,glycan array binding signal (z-score),[18],-0.159
same,glycan array binding signal (z-score),[19],-0.16
same,glycan array binding signal (z-score),[20],-0.154
same,glycan array binding signal (z-score),Gal(b1-4)Glc,-0.156
same,glycan array binding signal (z-score),Gal(b1-4)GlcNAc(b1-2)Man,-0.148
same,glycan array binding signal (z-score),[21],-0.156
same,glycan array binding signal (z-score),[22],5.46
same,glycan array binding signal (z-score),[23],4.41
